According to PubChem BioAssay AID720597 (Broad Institute, 2013):
Measured potencies and affinities stand elsewhere.

Each compound was assayed against NAD-dependent protein deacylase sirtuin-5, mitochondrial (Homo sapiens) (UniProt Q9NXA8) (assay: SIRT5 deacylase inhibitors, dose response, biochemical, fluorescence imaging, cherry-pick, set 6 (AID 720597;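 note: lower AMC signal can also come from blocking the trypsin step; 0% = median of neutral control wells and -100% = median of positive control wells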)). Conditions: Purified SirT5, succinyl-peptide-AMC/trypsin fluorescence; series mostly up to 15 µM; activity change, negative = inhibition: at the top concentration;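 active = fitted half-maximal dose no more than twice the top valid tested dose, for compounds that lower signal; inconclusive = fit invalid, or curve flat with activity between -70 and -30; inactive = potency past limit, curve flat within ±30, or signal increasing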.
NAD-dependent protein deacylase sirtuin-5, mitochondrial (Homo sapiens), sequence (Q9NXA8 whole entry, looked up): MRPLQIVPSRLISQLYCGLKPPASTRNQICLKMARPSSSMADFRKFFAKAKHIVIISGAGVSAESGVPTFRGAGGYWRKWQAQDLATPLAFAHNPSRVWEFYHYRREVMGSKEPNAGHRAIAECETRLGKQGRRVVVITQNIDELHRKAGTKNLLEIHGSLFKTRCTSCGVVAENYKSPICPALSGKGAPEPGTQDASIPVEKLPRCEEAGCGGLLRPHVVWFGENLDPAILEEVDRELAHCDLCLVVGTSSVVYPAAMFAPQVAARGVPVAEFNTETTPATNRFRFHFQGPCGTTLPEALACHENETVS

Activity change, negative = inhibition, inactive:
COc1ccccc1-c1ccc2n(c1=O)C[C@@H]1[C@@H](CO)[C@H](C(=O)N3CCCCC3)[C@H]2N1CC1CC1 20.6%
C[C@H](CO)N1C[C@H](C)[C@H](CN(C)C(=O)NC2CCCCC2)Oc2ccc(NC(=O)Nc3ccccc3)cc2C1=O -4.75%
CN(C)C(=O)c1cccc(-c2ccc([C@H]3[C@@H](CO)N4CCCCN(S(C)(=O)=O)C[C@H]34)cc2)c1 -13.1%
Cc1ccc(S(=O)(=O)Nc2ccc3c(c2)C(=O)N([C@H](C)CO)C[C@@H](C)[C@H](CN(C)Cc2ccc(Cl)c(Cl)c2)OCCCC[C@H](C)O3)cc1 0.114%
C[C@H](CO)N1C[C@H](C)[C@H](CN(C)S(=O)(=O)c2ccc(Cl)cc2)OCCCC[C@H](C)Oc2ccc(NS(=O)(=O)c3ccc(F)cc3)cc2C1=O -7.61%
Cc1noc(C)c1S(=O)(=O)N(C)C[C@H]1Oc2ccc(NC(=O)Cn3cnnn3)cc2CC(=O)N([C@H](C)CO)C[C@H]1C 2.62%
C[C@@H]1CN([C@H](C)CO)S(=O)(=O)c2ccc(C#Cc3ccccc3F)cc2O[C@H]1CN(C)C(=O)c1ccc2c(c1)OCO2 22.1%
O=C(CC1CC1)N1CC2(C1)[C@@H](c1ccccc1)[C@@H](CO)N2Cc1cccc(F)c1 -9.95%
C[C@@H]1CN([C@@H](C)CO)C(=O)c2cc(-c3cccc(F)c3)cnc2O[C@H]1CN(C)C -3.87%
CCCNC(=O)N1[C@H](CO)[C@@H](c2ccccc2)C12CN(C(=O)CC1CC1)C2 2.41%
